Results filed as inconclusive are left out. Calls of active or inactive are those of the source. Unless noted, the call rests on the fitted dose curve; in most records, active means well fitted curve in the direction sought with a large enough effect; inconclusive means small, poorly fitted or top-dose-only effect, or another doubt; inactive means no such curve, though single readings can be large; an effect the other way counts as inactive or inconclusive.

Experiment [1] has as its target Calcium and integrin-binding protein 1 (Homo sapiens) (UniProt Q99828). The experiment is described as follows: Primary qHTS for Identification of Calcium Integrin Binding Protein 1 (CIB1) Competitor (AID 1508620).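 Further: GST tagged CIB1 binding a fluorescein labelled alphaIIb integrin peptide tracer; top concentration of the series differs between compounds; on the % scale 0 is the no-effect control and ±100 the full control effect.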 An outline of the steps:
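Fluorescence polarization competition: CIB1-GST (1 uM final) preincubated with compound 15 min at room temperature, then FITC-labeled alphaIIb peptide (100 nM final) added for another 15 min. Polarization read at Ex 480/Em 540.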

The nature of experiment [2]: A High-Content qHTS Against Drug Library for the Identification of Small Molecules that Inhibit DYT1 Early Onset Primary Dystonia-Associated Cell Pathology (AID 1645839; calls by dose curve). The method, boiled down: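 Induced EGFP-delE TorsinA cells are imaged after 48 h of compound treatment. Punctate fusion-protein distribution gives the %pathology value, while nuclei counts flag toxicity. Wild-type EGFP-hTOR1A cells define the normal pattern.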
In general terms: In qHTS, concentration-response curves come from the screen itself.

Experiment [3] concerns the target Cytochrome P450 2D6 (Homo sapiens) (UniProt P10635). As to the kind of experiment: Cytochrome P450 family 2 subfamily D member 6 (CYP2D6) small molecule antagonists: luciferase biochemical (cell-free) qHTS assay (AID 1645840; active means well fitted curve in the direction sought with a large enough effect in the repeat runs; an effect the other way counts as inactive or inconclusive; further: nearly all actives have a fitted effect of over 55% in size; further: potency means the concentration at half of the fitted maximal effect; on activity change, negative = inhibition: on the % scale 0 is the no-effect control and ±100 the full control effect). The method, boiled down:
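P450-Glo CYP2D6 system: proluciferin substrate converted by enzyme to luciferin, read by luminescence proportional to activity. Enzyme-substrate mix with compound 10 min at room temperature, then NADPH regeneration 1 h before detection reagent.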

Experiment [4] concerns the target Cytochrome P450 2C9 (Homo sapiens) (UniProt P11712). As to the kind of experiment: Cytochrome P450 family 2 subfamily C member 9 (CYP2C9) small molecule antagonists: luciferase biochemical (cell-free) qHTS assay (AID 1645842; active means well fitted curve in the direction sought with a large enough effect in the repeat runs; an effect the other way counts as inactive or inconclusive; further: nearly all actives have a fitted effect of over 55% in size; further: potency means the concentration at half of the fitted maximal effect; on activity change, negative = inhibition: on the % scale 0 is the no-effect control and ±100 the full control effect). An outline of the steps:
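P450-Glo CYP2C9 system: proluciferin substrate with enzyme in mix containing 0.4% BSA, 10 min at room temperature, then NADPH regeneration solution added and incubated 1 h at 37C. Detection reagent stopped reaction; luminescence read after 20 min as RLU.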

The nature of experiment [5]: Cytotoxicity counterscreen for inhibitors of SARS-CoV-2 cell entry (AID 1645845; calls by dose curve; further: nearly all actives have a fitted effect of over 50% in size). The method, boiled down:
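After a 15 min room-temperature ATPLite 1step step, luminescence reflected ATP remaining in HEK293-ACE2 cells exposed to compound for 1 h plus 48 h at 37 C, with percent activity set by cell and no-cell controls.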
A general note: Counterscreens check selectivity or assay interference.

A short description of experiment [6]: Primary qHTS to identify inhibitors of SARS-CoV-2 cell entry (AID 1645846; calls by dose curve; further: nearly all actives have a fitted effect of over 45% in size). The settings on record: activity change, negative = inhibition: at 57.1 µM (top of the series) unless noted. The method, boiled down: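 Inhibition of spike-mediated entry was scored in human ACE2-transfected Expi293F cells. Particles were MLV-pseudotyped with Wuhan-Hu-1 S carrying a 19-aa C-terminal deletion; signal was luciferase after two days, scaled between spike PP and fusion-protein-free PP.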

The nature of experiment [7]: Primary qHTS for inhibitors of nuclear receptor binding SET domain protein 2 (NSD2) in an isogenic RCH-ACV NSD2 p.E1099K mutant (9B) (AID 1645876). Further: nearly all actives have a fitted effect of over 70% in size. Further: potency means the concentration at half of the fitted maximal effect.
A short description of experiment [8]: Counterscreen qHTS for small molecule stabilizers of the endoplasmic reticulum resident proteome: GLuc-NoTag assay (AID 1508627). Further: potency means the concentration at half of the fitted maximal effect. An outline of the steps:
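Secreted GLuc lacking the SERCaMP modification is measured in SH-SY5Y cells exposed to compound for 19 h and then to thapsigargin (100 nM, 4 h) to deplete ER calcium; hits retested at 11 concentrations, up to 76.6 uM.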

Experiment [9] in a line: Cell Viability qHTS for small molecule stabilizers of the endoplasmic reticulum resident proteome (AID 1508629).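 Further: potency means the concentration at half of the fitted maximal effect; compound exposure about 46 h in total before the viability read.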 The settings on record: cell viability counter-screen, 100 nM thapsigargin for final 4 h.
Experiment [10] can be described thus: Primary qHTS for inhibitors of nuclear receptor binding SET domain protein 2 (NSD2) in an RCH-ACV wild type WT cells (2C) (AID 1645877). Further: nearly all actives have a fitted effect of over 70% in size. Further: potency means the concentration at half of the fitted maximal effect.
Experiment [11] addresses Rap guanine nucleotide exchange factor 3 (Homo sapiens) (UniProt O95398). The experiment is described as follows: Confirmatory qHTS for agonist of cAMP-regulated guanine nucleotide exchange factor 3 (EPAC1) (AID 1645881).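 Further: EPAC1 catalysed release of BODIPY-GDP from Rap1B seen as fluorescence loss; 100% = effect of cAMP agonist control; nearly all actives have a fitted effect of over 75% in size.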
Experiment [12] concerns the target Rap guanine nucleotide exchange factor 4 (Homo sapiens) (UniProt Q8WZA2). The experiment is described as follows: Confirmatory qHTS for agonist of cAMP-regulated guanine nucleotide exchange factor 4 (EPAC2) (AID 1645884).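 Further: nucleotide exchange releases bodipy-GDP from Rap1 and this lowers its fluorescence; on the % scale 0 is the no-effect control and ±100 the full control effect; nearly all actives have a fitted effect of over 65% in size.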

Chain of Cytochrome P450 2D6 (Homo sapiens) (P10635 whole entry, looked up): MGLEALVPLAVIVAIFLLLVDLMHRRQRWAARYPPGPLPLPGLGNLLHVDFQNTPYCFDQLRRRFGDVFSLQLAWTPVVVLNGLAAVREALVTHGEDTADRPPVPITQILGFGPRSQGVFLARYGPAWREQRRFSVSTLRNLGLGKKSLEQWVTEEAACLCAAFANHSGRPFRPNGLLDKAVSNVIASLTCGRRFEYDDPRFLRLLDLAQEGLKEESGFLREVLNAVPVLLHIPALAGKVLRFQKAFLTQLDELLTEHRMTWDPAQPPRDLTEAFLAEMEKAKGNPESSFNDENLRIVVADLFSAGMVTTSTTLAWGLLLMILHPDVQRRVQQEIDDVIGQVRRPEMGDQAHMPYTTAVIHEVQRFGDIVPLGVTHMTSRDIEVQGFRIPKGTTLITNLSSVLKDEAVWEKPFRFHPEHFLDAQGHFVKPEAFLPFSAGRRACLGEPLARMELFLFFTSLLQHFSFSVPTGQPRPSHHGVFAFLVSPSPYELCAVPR
Chain of Calcium and integrin-binding protein 1 (Homo sapiens) (Q99828 whole entry, looked up): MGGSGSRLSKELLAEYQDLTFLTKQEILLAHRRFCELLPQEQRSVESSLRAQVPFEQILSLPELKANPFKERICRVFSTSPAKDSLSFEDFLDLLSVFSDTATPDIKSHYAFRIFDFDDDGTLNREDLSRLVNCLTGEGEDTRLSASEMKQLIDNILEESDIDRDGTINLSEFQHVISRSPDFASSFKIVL
Chain of Cytochrome P450 2C9 (Homo sapiens) (P11712 whole entry, looked up): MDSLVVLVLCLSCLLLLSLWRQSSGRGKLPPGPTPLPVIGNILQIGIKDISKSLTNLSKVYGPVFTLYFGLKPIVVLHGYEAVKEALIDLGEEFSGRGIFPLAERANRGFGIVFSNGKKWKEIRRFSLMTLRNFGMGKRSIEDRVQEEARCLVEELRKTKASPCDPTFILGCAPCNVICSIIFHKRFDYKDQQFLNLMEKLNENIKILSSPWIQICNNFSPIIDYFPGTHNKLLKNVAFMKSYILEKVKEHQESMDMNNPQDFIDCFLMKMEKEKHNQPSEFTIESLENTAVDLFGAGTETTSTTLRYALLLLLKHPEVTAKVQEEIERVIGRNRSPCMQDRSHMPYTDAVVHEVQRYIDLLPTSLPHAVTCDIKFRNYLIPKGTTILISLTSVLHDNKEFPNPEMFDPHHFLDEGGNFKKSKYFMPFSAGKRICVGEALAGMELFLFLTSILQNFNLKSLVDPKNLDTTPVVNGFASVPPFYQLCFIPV
Chain of Rap guanine nucleotide exchange factor 3 (Homo sapiens) (O95398 whole entry, looked up): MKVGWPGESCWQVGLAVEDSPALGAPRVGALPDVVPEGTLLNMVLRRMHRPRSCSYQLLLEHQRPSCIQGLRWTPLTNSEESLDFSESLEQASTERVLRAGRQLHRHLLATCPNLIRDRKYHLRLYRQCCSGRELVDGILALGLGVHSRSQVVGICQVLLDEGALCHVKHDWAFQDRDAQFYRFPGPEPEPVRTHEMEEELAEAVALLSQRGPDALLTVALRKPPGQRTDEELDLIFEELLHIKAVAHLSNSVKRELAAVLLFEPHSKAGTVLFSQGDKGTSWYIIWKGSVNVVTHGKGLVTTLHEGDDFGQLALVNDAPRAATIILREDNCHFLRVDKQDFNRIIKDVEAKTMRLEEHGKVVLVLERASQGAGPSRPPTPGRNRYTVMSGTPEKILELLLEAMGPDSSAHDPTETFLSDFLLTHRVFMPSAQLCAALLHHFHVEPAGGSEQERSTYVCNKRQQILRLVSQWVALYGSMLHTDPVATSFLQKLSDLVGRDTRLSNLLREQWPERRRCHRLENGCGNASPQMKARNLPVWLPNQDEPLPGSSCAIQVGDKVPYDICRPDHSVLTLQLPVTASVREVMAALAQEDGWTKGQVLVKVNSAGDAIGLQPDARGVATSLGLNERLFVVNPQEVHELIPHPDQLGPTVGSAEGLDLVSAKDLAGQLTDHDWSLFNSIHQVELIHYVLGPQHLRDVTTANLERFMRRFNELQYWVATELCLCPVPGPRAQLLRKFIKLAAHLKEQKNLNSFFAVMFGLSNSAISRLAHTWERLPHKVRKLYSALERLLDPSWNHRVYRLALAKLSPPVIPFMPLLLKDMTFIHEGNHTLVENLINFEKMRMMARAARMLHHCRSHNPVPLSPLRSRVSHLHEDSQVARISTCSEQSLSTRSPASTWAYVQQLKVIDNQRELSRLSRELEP
Chain of Rap guanine nucleotide exchange factor 4 (Homo sapiens) (Q8WZA2 whole entry, looked up): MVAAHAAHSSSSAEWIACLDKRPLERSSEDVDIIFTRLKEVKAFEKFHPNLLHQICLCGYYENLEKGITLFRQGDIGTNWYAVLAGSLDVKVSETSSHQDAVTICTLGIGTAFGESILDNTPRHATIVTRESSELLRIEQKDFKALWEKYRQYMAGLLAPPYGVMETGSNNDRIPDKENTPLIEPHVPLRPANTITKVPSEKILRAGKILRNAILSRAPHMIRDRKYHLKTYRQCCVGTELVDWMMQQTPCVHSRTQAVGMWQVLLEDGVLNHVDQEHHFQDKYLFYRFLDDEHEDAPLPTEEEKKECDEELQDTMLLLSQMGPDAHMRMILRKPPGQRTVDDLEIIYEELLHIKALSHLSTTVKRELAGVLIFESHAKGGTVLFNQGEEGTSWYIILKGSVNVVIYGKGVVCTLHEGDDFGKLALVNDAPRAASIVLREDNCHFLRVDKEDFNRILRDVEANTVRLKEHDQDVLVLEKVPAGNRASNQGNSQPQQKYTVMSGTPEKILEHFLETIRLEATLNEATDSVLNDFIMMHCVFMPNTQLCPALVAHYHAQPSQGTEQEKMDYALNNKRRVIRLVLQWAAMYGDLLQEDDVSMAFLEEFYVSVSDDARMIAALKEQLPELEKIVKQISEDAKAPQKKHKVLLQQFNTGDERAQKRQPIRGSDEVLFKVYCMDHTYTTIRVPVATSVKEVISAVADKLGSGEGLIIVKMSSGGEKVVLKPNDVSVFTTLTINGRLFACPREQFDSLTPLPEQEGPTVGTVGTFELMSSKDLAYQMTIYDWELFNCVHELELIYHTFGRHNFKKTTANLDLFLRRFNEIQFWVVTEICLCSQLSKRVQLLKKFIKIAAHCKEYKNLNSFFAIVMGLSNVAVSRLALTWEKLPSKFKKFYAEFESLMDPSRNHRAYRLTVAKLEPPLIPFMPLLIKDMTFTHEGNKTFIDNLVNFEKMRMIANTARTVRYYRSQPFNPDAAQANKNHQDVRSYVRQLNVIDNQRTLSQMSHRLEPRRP

As to `COc1cc(C[C@@H](C)N)c(OC)cc1Br`, the Potency result in experiment [1] and in experiment [4] was “inactive” each time. Besides, in [2], the outcome was inactive. Further, the Potency in [3] was 25.9 µM (active).
Take `CCC1(c2cccc(O)c2)CCCCN(C)C1` (centres undefined): the Potency entry in [1], in experiment [4], in [5], in experiment [6] and in experiment [7] was “inactive” throughout. The Potency in experiment [3] was 13.8 µM (active).
Consider `CC[n+]1c(-c2ccccc2)c2cc(N)ccc2c2ccc(N)cc21`, for which the Potency in experiment [8] is 20 µM (active); in experiment [9], 3.16 µM (active); in [3], 3.47 µM (active); in experiment [7] it was 5.96 µM (active); in experiment [10] it was 2.66 µM (active). For the same compound, the result in experiment [2] was inactive.
Consider `CCOC(=O)C1(c2ccccc2)CCN(CCc2ccc(N)cc2)CC1`, for which the Potency result in experiment [1], in experiment [5] and in experiment [7] was “inactive” throughout. Moreover, in experiment [3], the Potency was 1.74 µM (active).
On to `CCO[C@H]1O[C@@H]2OC3(C)CC[C@H]4[C@H](C)CC[C@@H]([C@H]1C)[C@@]24OO3`, for which the Potency entry in [1] and in experiment [3] was “inactive” throughout. Moreover, in experiment [2], the compound was classed as inactive. Moreover, the Potency is 15.5 µM (active) in experiment [4] and 2.99 µM (active) in experiment [7].
Regarding `Clc1ccc(CSC(Cn2ccnc2)c2ccc(Cl)cc2Cl)cc1` (centres undefined), the Potency entry in [1] is “inactive”. Further, the Potency in [7] and in experiment [10] was 5.96 µM (active) throughout. Besides, the outcome in [11] and in experiment [12] was inactive.
For the compound `CNC(=O)Oc1cccc2ccccc12`, the Potency result in experiment [1], in experiment [3], in experiment [4], in experiment [5] and in experiment [6] was “inactive” throughout. For the same compound, the compound was classed as inactive in experiment [2].
Consider `CC#C[C@]1(O)CC[C@H]2[C@@H]3C[C@H](C)C4=CC(=O)CC[C@]4(C)[C@H]3CC[C@@]21C`, for which the Potency result in experiment [1] and in [5] was “inactive” each time. Also, the Potency in experiment [4] was 17.4 µM (active); in [7], 23.7 µM (active).
On to `Cc1ccc(N=CN(C)C=Nc2ccc(C)cc2C)c(C)c1`, for which the Potency result in experiment [1], in experiment [4], in [5], in experiment [7] and in [10] was “inactive” throughout. Moreover, the call in experiment [2] was inactive. The activity change, negative = inhibition in [6] is -12.8%.
As for `CCOC(C(=O)OCCN(C)C)(c1ccccc1)c1ccccc1`, the Potency entry in experiment [1] and in experiment [7] was “inactive” throughout. Moreover, the call in experiment [2] was inactive. In addition, the Potency in experiment [3] is 1.38 µM (active); in experiment [4], 3.09 µM (active).
On to `C[C@H](CN1CCOCC1)C(C(=O)N1CCCC1)(c1ccccc1)c1ccccc1`, for which the Potency result in experiment [1], in experiment [7] and in [10] was “inactive” in each case. The compound was classed as inactive in [2]. Moreover, in experiment [3], the Potency is 38.6 µM (active).
Turning to `CCCCC1C(=O)NC(=O)N(C2CCCCC2)C1=O` (centres undefined), the Potency entry in [1], in [3], in [5] and in experiment [6] was “inactive” throughout. In [2], the compound was classed as inactive. Besides, the Potency in experiment [4] is 26.8 µM (active).
Turning to `CC(C(O)c1ccccc1)N(C)C/C=C/c1ccccc1` (centres undefined), the Potency result in experiment [1] and in experiment [5] was “inactive” in each case. Also, in [2], the call was inactive. Further, the Potency in experiment [3] was 0.0389 µM (active).
With `COc1ccc(CN2CCNCC2)c(OC)c1OC`, the Potency entry in [1], in experiment [6] and in [7] was “inactive” in each case. Besides, in [2], the result was inactive.
Consider `CCc1ccc(C2CCNCC2)cc1`, for which the Potency result in experiment [1], in experiment [4], in experiment [7] and in experiment [10] was “inactive” throughout. In addition, in experiment [2], the result was inactive. Moreover, in [3], the Potency is 0.347 µM (active).
Consider `O=c1n(Cl)c(=O)n(Cl)c(=O)n1Cl`, for which the Potency entry in [1], in [3], in experiment [4], in experiment [5] and in experiment [7] was “inactive” in each case. Moreover, in experiment [2], the compound was called inactive. The activity change, negative = inhibition in experiment [6] came out at 1.05%.

These data come from PubChem BioAssay (NCATS).
